From PubChem BioAssay (NCATS)
Inconclusive results are not listed. Unmarked numbers belong to inactive results. Calls of active or inactive are those of the source. The call rests on the fitted dose curve; in most records, active means well fitted curve in either direction with a large enough effect (not every such curve was filed as active); inconclusive means small, poorly fitted or top-dose-only effect, or another doubt; inactive means flat fitted curve, though single readings scatter.

Each compound was assayed against Mitogen-activated protein kinase 10 (Mus musculus) (UniProt Q61831) (assay: JNK3 AlphaScreen Assay (AID 530;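 further: kinase came from lysate of stimulated human HepG2 cells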)). Conditions: JNK3 lysate, c-Jun phosphorylation; series mostly up to 57.1 µM; activity change, negative = inhibition: at the top concentration.
Text: NIH Chemical Genomics Center [NCGC]
NIH Molecular Libraries Screening Centers Network [MLSCN]
The c-jun N-terminal kinase (JNK) family are serine/threonine protein kinases that phosphorylate c-jun, a component of the transcription factor […] (AP-1). JNK kinases are members of the mitogen-activated protein kinase family including the extracellular regulated kinases and p38 kinases. Three JNK genes (JNK 1, 2, and 3) have been identified in humans so far. JNK1 and JNK2 have a broad distribution and JNK3 is primarily found in neuronal tissues and cardiac myocytes.
JNK3 has been under consideration as a target for the treatment of neurodegenerative disorders. […] JNK pathway is also involved in pathological process in a mouse model of Parkinson's disease (Xia et al., 2001).
Given these potential tissue distributions and links to neuroprotection, JNK3 inhibitors should provide useful investigational tools to study the role of this kinase in several diseases including, arthritis, stroke, myocardial infarction, ischemic injury and Parkinson's disease.
A homogeneous AlphaScreen is developed to measure the activity of JNK3. AlphaScreen is a two bead-based proximity-dependent chemical energy transfer luminescent assay platform. The phosphorylation of a biotinylated c-jun substrate by JNK3 can be detected with an antibody raised against phosphorylated c-jun. This process brings streptavidin donor beads and Protein-A acceptor beads to within a proximity range of <200 nm, and subsequently lead a chemical luminescent reaction upon exciting donor beads with 680 nm laser excitation light. Inhibition of JNK3 activity by small molecules and subsequent decrease in the antibody binding to biotinylated c-jun could attenuate or abolish this chemical luminescent reaction.
Yang DD, Kuan CY, Whitmarsh AJ, Rincon M, Zheng TS, Davis RJ, Rakic P and Flavell RA (1997) Absence of excitotoxicity-induced apoptosis in the hippocampus of mice lacking the Jnk3 gene. Nature 389:865-870. [PMID: 9349820]
Herdegen T, Claret FX, Kallunki T, Martin-Villalba A, Winter C, Hunter T, and Karin M (1998) Lasting N-terminal phosphorylation of c-Jun and activation of c-Jun N-terminal kinases after neuronal injury. J.Neurosci. 18:5124-5135. [PMID: 9651196]
Xia XG, Harding T, Weller M, Bieneman A, Uney JB and Schulz JB (2001) Gene transfer of the JNK interacting protein-1 protects dopaminergic neurons in the MPTP model of Parkinson's disease. Proc.Natl.Acad.Sci.U.S.A. 98:10433-10438.
NCGC Assay Protocol Summary:
GST-cJun (1-79) (Stratagene, La Jolla CA, #205145) was biotnylated by PerkinElmer (PerkinElmer-BioSignalInc. Montreal, Canada) and was detectable by the streptavidin Donor beads. Anti-(phospho)cJun (Ser73) antibody was from UpState (Charlottesvilles, VA, #06-659). JNK3-containing lysates were generated from HepG2 cells and pre-activated by interleukin1-beta and tumor necrosis factor alpha. All reagents were stored at -20 C before using. Phosphorylated biotinylated-GST-cJun was recognized by Anti-(phospho)cJun (Ser73) antibody and this process brings acceptor and donor beads together. Therefore JNK3 phosphorylation of cJun can be measured by Alpha reading by EnVision (PerkinElmer, Boston, MA).
The composition of kinase buffer was (in mM) 20 tris- HCl (pH 7.6) 10 MgCl2, 1 DTT, and 0.1 Na3VO4 and 0.01% Tween-20. Beads were diluted in detection buffer containing (in mM) 20 tris-HCl (pH 7.7), 20 NaCl and 80 EDTA and 0.3% BSA. The assay was performed at room temperature. All compounds were screened as titrations from 0.6 nM to 46 uM final concentration. The assay was performed in 1536-well format (white solid bottom and untreated) as follows:
Sequence,Parameter,Value,Description
1,Reagent,3 uL,Biotin-GST-cJun, Anti-(phospho)cJun and pre-activated JNK3-containing lysates
2,Compound,23 nL,Final concentration was 0.6nM to 46uM
3,Time,15 minutes,Room Temperature
4,Reagent,1 uL,ATP final concentration 10uM
6,Reagent,0.5 uL,2ng/well bead mixture
[…]
On the % scale 0 is the no-effect control and ±100 the full control effect.

| SMILES | activity change, negative = inhibition | outcome |
| --- | --- | --- |
| NCCc1ccc(O)c(O)c1 | 2.69% |  |
| O=c1n(CCCN2CCN(c3cccc(Cl)c3)CC2)nc2ccccn12 |  | inactive |
| O=NN(CCCl)C(=O)NCCCl | -7.25% |  |
| CN1CCN(CCCN2c3ccccc3Sc3ccc(C(F)(F)F)cc32)CC1 |  | inactive |
| CCCCNc1cc(C(=O)O)cc(S(N)(=O)=O)c1Oc1ccccc1 | -0.869% [at 25.6 µM] |  |
| Cn1cnc([N+](=O)[O-])c1Sc1ncnc2nc[nH]c12 |  | inactive |
| CCN(c1ccccc1)c1cc(NC)[n+](C)c(C)n1 | -20.2% |  |
| NC(N)=NC(=O)c1nc(Cl)c(N)nc1N |  | inactive |
| CCOC(=O)C1=C[C@@]2(CC)CCCN3CCc4c(n1c1ccccc41)[C@H]32 |  | inactive |
| Cc1ccc(N(CC2=NCCN2)c2cccc(O)c2)cc1 |  | inactive |
| CC(C)(Sc1ccc(CCN(CCCCC2CCCCC2)C(=O)NC2CCCCC2)cc1)C(=O)O |  | inactive |
| C1COC(NC(C2CC2)C2CC2)=N1 |  | inactive |
| N[C@@H]1CONC1=O |  | inactive |
| COc1ccc2nc(S(=O)Cc3ncc(C)c(OC)c3C)[nH]c2c1 (configuration not stated) | -10.3% [at 25.6 µM] |  |
| Cc1[nH]c(=O)c(C#N)cc1-c1ccncc1 |  | inactive |
| CCOC(=O)N1CCC(=C2c3ccc(Cl)cc3CCc3cccnc32)CC1 |  | inactive |
| O=c1[nH]cnc2[nH]ncc12 |  | inactive |
| Nc1nc2ccc(OC(F)(F)F)cc2s1 | -8.53% [at 25.6 µM] |  |
| Cc1ccc2c(c1)C(=O)[C@@]1(O)CCN(c3ccccc3)C1=N2 | 2.25% |  |

| SMILES | activity change, negative = inhibition | outcome |
| --- | --- | --- |
| CCC(C)(C)C(=O)O[C@H]1C[C@@H](C)C=C2C=C[C@H](C)[C@H](CC[C@@H]3C[C@@H](O)CC(=O)O3)[C@H]21 | -8.9% |  |
| CCCC(CCC)C(=O)O | 18.4% |  |
| Cc1cnc(NC(=O)C2=C(O)c3ccccc3S(=O)(=O)N2C)s1 | -28% |  |
| N#Cc1ccc(C(c2ccc(C#N)cc2)n2cncn2)cc1 | -0.854% [at 25.6 µM] |  |
| NC(=O)c1ccc(-c2nc(-c3ccc4c(c3)OCO4)c(-c3ccccn3)[nH]2)cc1 | -34.4% |  |
| NC(=O)c1cnccn1 |  | inactive |
| NNCCc1ccccc1 |  | inactive |
| N=c1nc(N2CCCCC2)cc(N)n1O |  | inactive |
| Nc1ccc(S(=O)(=O)Nc2ccnn2-c2ccccc2)cc1 |  | inactive |
| CNC[C@H](O)c1cccc(O)c1 | 2.99% |  |
| CC(=O)Oc1ccccc1C(=O)O |  | inactive |
| O=C1CCc2cc(OCCCCc3nnnn3C3CCCCC3)ccc2N1 |  | inactive |
| CC(C)C[C@H](NC(=O)[C@@H](O)[C@H](N)Cc1ccccc1)C(=O)O | -11.8% |  |
| NC[C@H](O)c1ccc(O)c(O)c1 |  | inactive |
| Nc1nc2c(ncn2COCCO)c(=O)[nH]1 |  | inactive |
| Clc1cccc(Cl)c1NC1=NCCN1 | -2.44% [at 25.6 µM] |  |
| Cc1oncc1C(=O)Nc1ccc(C(F)(F)F)cc1 |  | inactive |
| NS(=O)(=O)c1cc2c(cc1Cl)NC=NS2(=O)=O |  | inactive |
